This is a sample that favours compounds with a hit; in the whole collection about 7.4% have one here.
SMN2 splice enh: SMN2 splice variant enhancement. HEK293 SMN2-luciferase splicing reporter, luminescence, 30-36 h. Potency, µM (titrated, usually from 46.1 µM), inactives show at the top dose activity change, positive = activation, usual class: activators. 210,000 compounds, 2.8% hits. AID 1458; further: % of control where 0% means no effect; nearly all actives have a fitted effect of over 55% in size
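qHTS luciferase splicing reporter: luminescence rises when SMN2 exon 7 is included in transfected HEK293 cells. Compound exposure lasted 30-36 h at 37C, with 4.5 mM final sodium butyrate as control, followed by a ONE-Glo read.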
NPC1 prom act: activators of NPC1 promoter; AID 485313; Potency, µM (highest dose often 9.22 µM), inactives show top-dose activation, hits mostly activators; Huh7 NPC1 promoter luciferase reporter, 24 h; 320,000 compounds, 2.4% hits; further: % of control where 0% means no effect; nearly all actives have a fitted effect of over 60% in size
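Huh7 cells stably carrying NPC1 promoter–luciferase, plated in Opti-MEM with 10% FBS for 2 h, were exposed to compound in DMSO for 24 h at 37 °C; luciferase reagent was added for 10 min and luminescence read.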
FLuc modulator: counter-screen for miR-21 project: firefly luciferase inhibitors or activators; P08659; purified FLuc, Km substrates, luminescence inhibition; Potency, µM (top dose mostly 57.5 µM), for inactives: top-dose activity change, negative = inhibition, actives largely listed as inhibitors; 360,000 compounds, 6.9% hits;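 further: plate controls were vehicle for no effect and reference inhibitor for full effect; nearly all actives have a fitted effect of over 55% in size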
Target sequence (P08659 whole entry, looked up): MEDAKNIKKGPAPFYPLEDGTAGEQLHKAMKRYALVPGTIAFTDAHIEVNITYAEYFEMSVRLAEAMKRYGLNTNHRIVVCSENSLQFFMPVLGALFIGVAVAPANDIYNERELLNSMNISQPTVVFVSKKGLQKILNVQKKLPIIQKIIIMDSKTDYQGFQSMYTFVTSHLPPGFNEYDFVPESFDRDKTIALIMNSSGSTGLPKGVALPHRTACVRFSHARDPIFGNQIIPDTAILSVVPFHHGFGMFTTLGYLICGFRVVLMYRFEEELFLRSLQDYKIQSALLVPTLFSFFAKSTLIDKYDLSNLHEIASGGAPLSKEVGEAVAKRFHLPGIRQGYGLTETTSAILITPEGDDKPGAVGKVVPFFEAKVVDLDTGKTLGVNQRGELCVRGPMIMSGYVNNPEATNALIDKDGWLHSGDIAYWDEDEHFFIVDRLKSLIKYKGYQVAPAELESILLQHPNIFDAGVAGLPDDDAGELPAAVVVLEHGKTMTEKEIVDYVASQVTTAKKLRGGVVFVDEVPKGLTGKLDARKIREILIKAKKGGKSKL
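Biochemical qHTS of compounds, final roughly 60 µM downward over six points, against 10 nM purified firefly luciferase using Km concentrations of substrates (10 uM D-luciferin, 10 uM ATP) in Tris acetate pH 7.5 buffer; luminescence output.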
Rab9 promoter act: activators of Rab9 promoter; Potency, µM (top dose mostly 9.22 µM), for the others: top-dose activation, negative = inhibition, hits mostly activators; 320,000 compounds, 2.8% hits; Huh7 Rab9 promoter-luciferase reporter, luminescence, 24 h; AID 485297; further: % of control where 0% means no effect; nearly all actives have a fitted effect of over 60% in size
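Cells were plated at 1500 per well in reduced-serum medium with 10% FBS and left 2 h. Compound in DMSO was then added for 24 h at 37 °C. Reporter signal was read by luminescence after 10 min with luciferase detection reagent.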
ELG1 genotox: genotoxicity induction in ELG1-luciferase HEK293T cells | HEK293T ELG1-luciferase reporter, luminescence, 16 h | Potency, µM (series often up to 46 µM), for inactives: top-dose activity change, positive = activation, actives largely listed as activators | 330,000 compounds, 1.3% hits | AID 504466; further: % of control where 0% means no effect; nearly all actives have a fitted effect of over 60% in size
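Reporter readout depends on ELG1 protein level, which increases with genetic stress. After 16 hr compound exposure at 37 °C, luciferase activity was quantified using ONE-Glo.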
Active calls of the source: *; u = inconclusive; x = no result shown; [ ] = remark or other dose. The call rests on the fitted dose curve; in most records, active means well fitted curve in the direction sought with a large enough effect; inconclusive means small, poorly fitted or top-dose-only effect, or another doubt; inactive means no such curve, though single readings can be large; an effect the other way counts as inactive or inconclusive. Potency means the concentration at half of the fitted maximal effect.

SMILES	SMN2 splice enh	NPC1 prom act	FLuc modulator	Rab9 promoter act	ELG1 genotox
Cn1cccc1-c1nc2ccc(NC(=O)c3ccccc3)cc2[nH]1	28%	16%	15µM*	28%	u
O=C(Cc1ccccc1)Nc1cc2c(cc1Cl)OCCCO2	x	3.2µM*	17µM*	2.8µM*	u
CC(=O)Nc1ccc(-c2cn3c(n2)SCC3)cc1	x	u	u	2.8µM*	u
C=CCc1ccc(OCCn2cccc2C=O)c(OC)c1	-9%	u	17µM*	u	15%
COc1ccc(C(=O)c2oc3nc(C)cc(C)c3c2N)cc1	-9%	0%	12µM*	18%	1%
O=[N+]([O-])c1cccc(-c2noc(-c3cccs3)n2)c1	x	3.5µM*	2.7µM*	2.5µM*	15µM*
Cc1nnc(SCC(=O)NC2CCCC(C)C2C)n1N (stereo not drawn)	x	x	x	x	0%
O=C(Nc1ccc(OCC(=O)N2CCN(S(=O)(=O)c3ccccc3)CC2)cc1)c1ccco1	22%	3%	11µM*	-1%	-4%
CCOC(=O)c1sc(NC(=O)c2ccco2)nc1-c1ccccc1	1%	0%	0%	-6%	-10%
COc1cc(/C=C2\C(=N)N3N=C(S(C)(=O)=O)SC3=NC2=O)ccc1OC(=O)c1ccco1	x	0%	19µM*	2%	-1%
CN1CCC(NC(=O)c2cnn3c2NC(=C2CC2)C=C3C(F)F)CC1	x	x	3%	x	x
COc1cc(C(=O)OCC(=O)Nc2ccc(SC(F)F)cc2)cc(OC)c1OC	-99%	-2%	1%	-8%	-1%
COc1ccc(C(=O)/C=C/c2ccc(N3CCCCC3)c([N+](=O)[O-])c2)cc1	-39%	5%	-19%	10%	1%
Cc1cccnc1Nc1nc(-c2ccc(O)cc2O)cs1	x	u	15µM*	3.2µM*	u
COc1ccc(S(=O)(=O)c2snnc2C)cc1	x	-4%	-1%	2%	0%
O=C(O)CCC(=O)NNC(=O)c1ccc(Br)cc1	18%	0%	3%	0%	0%
COc1ccc(/C=c2\s/c(=C/C(=O)c3ccc(C)cc3)[nH]c2=O)cc1OC	-13%	-1%	11µM*	3%	-4%
Cc1noc(C)c1C(=O)NC1=NCCS1	x	-4%	-3%	7%	5%
C/C(=C1/C(=O)N(c2ccc([N+](=O)[O-])cc2)N=C1c1ccccc1)N(C)C	-32%	u	3%	21%	-4%
O=C(Oc1ccc2ccc(O)cc2c1)c1ccccc1Cl	x	24%	2.4µM*	0%	u
O=C(COc1ccccc1Cl)Nc1ccc(-c2nc3ccccc3s2)cc1	0.79µM*	x	-2%	x	x
Cc1[nH]n(-c2ccccc2)c(=O)c1/C=N/Nc1nncc(-c2ccccc2)n1	-83%	-14%	13µM*	-36%	u
O=C1NC(=S)S/C1=C/c1ccc(Oc2cnccn2)cc1	1%	15%	21µM*	u	2%
O=C(c1ccc(-c2nnc(-c3ccccc3)o2)cc1)N1CCCCCC1	x	1.4µM*	4.8µM*	0.56µM*	u
Nc1c(C(=O)N/N=C/c2ccc(Cl)cc2)cnn1-c1ccccc1	x	29%	6%	u	14%
SMILES	SMN2 splice enh	NPC1 prom act	FLuc modulator	Rab9 promoter act	ELG1 genotox
COC(=O)c1ccc(C2Nc3ccc(/C(C)=N/NC(=O)C(OC)c4ccccc4)cc3C3C=CCC32)cc1 (stereo not drawn)	-2%	-5%	-14%	-10%	0%
O=C(N/N=C/c1c(O)ccc2ccccc12)c1[nH]ncc1Br	-79%	-7%	6.7µM*	-18%	u
Cc1cc(=O)c2cc(C(=O)Nc3ccccc3C)ccc2[nH]1	x	x	4%	x	x
Cc1oc2cc3oc(=O)c(CCC(=O)NCCC(=O)O)c(C)c3cc2c1C	x	-4%	12µM*	0%	11%
O=c1cc(-c2ccccc2)nc2nc(-c3ccccc3)[nH]n12	18µM*	u	11µM*	u	18µM*
Cc1ccc(-c2csc(NC(=O)c3cccc(S(=O)(=O)N4CCN(C)CC4)c3)n2)cc1	-70%	-5%	-19%	1%	-5%
C=CCc1ccc(OCCCOc2ccc(C)c(C)c2)c(OC)c1	-12%	0%	-8%	-4%	-2%
CN(C)/C=N/c1ncn(-c2ncc(C(F)(F)F)cc2Cl)n1	11µM*	3.2µM*	u	2.2µM*	u
CC(C)(C)N1C(=O)c2ccc(C(=O)Nc3ccc(C(=O)O)cc3)cc2C1=O	x	7%	11µM*	6%	-1%
CCOc1ccccc1CNC(=O)c1ccc(Cn2c(SCc3ccccc3)nc3cccnc32)cc1	-6%	x	2.7µM*	x	x
CC(=O)Nc1c(C)nn(-c2ccccc2)c1N1CCC(C(=O)NCc2cccc(Cl)c2)CC1	x	x	-9%	x	x
CCCc1cc(C(=O)N2CCCC(C(=O)c3cc(C)c(OC)c(C)c3)C2)n(C)n1 (stereo not drawn)	x	9%	0%	-12%	-3%
O=c1c2ccccc2nnn1CSc1ccccc1F	10µM*	1.3µM*	2.7µM*	0.89µM*	u
O=C(c1cccs1)N1CCC(c2nc3c(nnn3Cc3ccccc3Cl)c(=O)[nH]2)CC1	x	0%	5%	0%	7%
CCN(CC)C(=O)c1ccc(S(=O)(=O)c2ccccc2)cc1	x	2%	-11%	-2%	-2%
COc1cc(C(=O)OCC(=O)NC2CCCC2)cc(OC)c1OC	x	-3%	-2%	2%[1.84 µM]	1%
O=C(NCC(=O)N1CCCCC1)c1sc2ccccc2c1Cl	x	1.8µM*	8.5µM*	2.2µM*	u
S=C(c1ccc(-c2cc(Cl)ccc2Cl)o1)N1CCCCC1	-36%	3%	17µM*	-4%	-3%
O=C(Nc1ccc(C(=O)N2CCCC2)cc1)c1ccccc1F	u	u	u	u	8.2µM*
Cc1cccc(/C=N/NC(=O)c2ccc(Br)cc2)c1	u	14%	3.4µM*	u	u
CCCn1c(SC(C)C(=O)N2CCOCC2)nc2ccc(Br)cc2c1=O (stereo not drawn)	x	-3%	-1%	-3%	-13%
O=C(O)C1CCN(Cc2cccnc2)CC1	-1%	-10%	-2%	1%	1%
COc1ccc(-n2c(SCC(=O)N/N=C/c3ccccc3OCC(=O)O)nc3ccccc3c2=O)cc1	x	-8%	-6%	-3%	-1%
COc1ccc(-n2c(=O)c(C)nc3cnc(Nc4ccccc4)nc32)cc1	-3%	x	x	x	x
Cc1cnc(NC(=O)/C=C/c2ccc(Br)o2)s1	x	u	-8%	u	u
SMILES	SMN2 splice enh	NPC1 prom act	FLuc modulator	Rab9 promoter act	ELG1 genotox
CCN(CC)Cc1c(O)ccc2c(=O)c(-c3ccccc3Cl)coc12	x	-6%	-2%	1%	-1%
CC(CN1C(C)CCCC1C)OC(=O)c1ccccc1F (stereo not drawn)	x	-1%	-2%	0%	-1%
Cc1cccc(NC(=O)CNC(=O)Cc2ccc3c(c2)OCCO3)c1C	x	1%	x	-4%	-1%
O=C(Nc1ccc(Br)cc1)c1cc(S(=O)(=O)N2CCc3ccccc32)ccc1F	x	x	-2%	x	x
CCSc1nnc(NC(=O)c2ccc(Br)s2)s1	u	u	15µM*	u	u
O=C(Nc1ccc(NC(=O)c2ccccc2Cl)nc1)c1ccco1	x	-28%	u	u	11%
